In PubChem BioAssay AID1159580 (chemical genetic matrix, 2015):
“And” between values parts separate entries of the source, which are not always exact repeats. Identical values can stand only once. Screen size: about 5,500 compounds; about 2,000 (36%) were called active. Inconclusive results (about 18%) are left out. No stated cut-off is given here; in the data, active means normalized growth mostly below about 0.91 (no sharp cut-off); inconclusive means no clear call, values can overlap the other calls; inactive means mostly above about 0.92. Some of the results follow.

Assay: chemical genetic growth profiling, strain panel (AID 1159580);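 further: tested at 20 µM; growth read once vehicle control cultures reached saturation at 30 °C; 1 = growth at the plate median or of vehicle wells; lower values mean less growth of the strain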
Settings: S. cerevisiae deletion strains, growth OD
[1] = locus YAL040C, strain CLN3, active compounds read low
[2] = locus YDR150W, strain NUM1, active compounds read low
[3] = locus YER002W, strain NOP16, active compounds read low
[4] = locus YNL175C, strain NOP13, active compounds read low
[5] = locus YNL197C, strain WHI3, active compounds read low
[6] = locus YNL224C, strain SQS1, active compounds read low
[7] = locus YOR083W, strain WHI5 (second series), active compounds read low
[8] = locus YPL055C, strain LGE1, active compounds read low

Measured: normalized growth

CCCCCCCCCCCCCC(=O)O[C@@H]1[C@@H](C)[C@@]2(O)[C@@H](C=C(CO)C[C@@]3(O)C(=O)C(C)=C[C@@H]23)C2C(C)(C)[C@@]21OC(C)=O (some centres not stated)
inactive: [1] 0.977 | locus YCL061C, strain MRC1 (second series), active compounds read low 0.992 | [2] 0.999 | locus YDR363W, strain ESC2, active compounds read low 0.999 | [3] 0.985 | locus YGR078C, strain PAC10, active compounds read low 0.972 | locus YNL128W, strain TEP1, active compounds read low 1.01 | [4] 1.01 | [5] 1.02 | [6] 1.01 | locus YNL322C, strain KRE1, active compounds read low 1 | [7] 1.01 | [8] 1.06 | locus YPL241C, strain CIN2, active compounds read low 0.997

Clc1cccc(Cl)c1NC1=NCCN1
inactive: locus YAL021C, strain ccr4, active compounds read low 0.973 | locus YAL026C, strain drs2, active compounds read low 1.01 | locus YAL030W, strain snc1, active compounds read low 0.993 | [1] 0.999 | locus YBL061C, strain skt5, active compounds read low 0.972 | locus YBR009C, strain hhf1, active compounds read low 1 | locus YBR021W, strain FUR4, active compounds read low 1.03 | locus YBR023C, strain chs3, active compounds read low 0.983 | locus YBR171W, strain sec66, active compounds read low 0.977 | locus YBR229C, strain ROT2, active compounds read low 0.999 | locus YBR231C, strain swc5, active compounds read low 0.998 | locus YBR279W, strain paf1, active compounds read low 1.01 | locus YCL011C, strain gbp2, active compounds read low 0.96 | locus YCL016C, strain dcc1, active compounds read low 0.962 | locus YCL029C, strain bik1, active compounds read low 1.02 | locus YCL061C, strain MRC1, active compounds read low 0.989 | locus YCL069W, strain vba3, active compounds read low 0.991 | locus YCR088W, strain abp1, active compounds read low 0.992 | locus YDL005C, strain med2, active compounds read low 0.996 | locus YDL035C, strain GPR1, active compounds read low 1.02 | locus YDL040C, strain nat1, active compounds read low 1.01 | locus YDL074C, strain BRE1, active compounds read low 1.03 | locus YDL101C, strain DUN1, active compounds read low 1.02 | locus YDL134C, strain PPH21, active compounds read low 1.01 | locus YDL185W, strain tfp1, active compounds read low 1.01 | locus YDL192W, strain arf1, active compounds read low 1.02 | locus YDR001C, strain nth1, active compounds read low 0.972 | locus YDR069C, strain doa4, active compounds read low 0.992 | locus YDR101C, strain arx1, active compounds read low 1.03 | locus YDR137W, strain rgp1, active compounds read low 0.959 | [2] 1.01 | locus YDR159W, strain sac3, active compounds read low 1.01 | locus YDR162C, strain NBP2, active compounds read low 1.01 | locus YDR195W, strain ref2 0.994 | locus YDR297W, strain sur2, active compounds read low 0.98 | locus YDR318W, strain mcm21, active compounds read low 1.02 | locus YDR334W, strain swr1, active compounds read low 0.954 | locus YDR335W, strain msn5, active compounds read low 0.973 | locus YDR388W, active compounds read low 1.01 | locus YDR392W, strain spt3, active compounds read low 0.904 | locus YDR502C, strain sam2, active compounds read low 1.03 | locus YEL003W, strain gim4, active compounds read low 0.984 | locus YEL037C, strain rad23, active compounds read low 0.999 | locus YEL061C, strain CIN8 (second series), active compounds read low 0.988 | locus YEL061C, strain CIN8, active compounds read low 1.01 | [3] 0.99 | locus YER015W, strain faa2, active compounds read low 1 | locus YER016W, strain bim1, active compounds read low 0.996 | locus YER110C, active compounds read low 1.02 | locus YER111C, strain swi4, active compounds read low 0.993 | locus YER155C, strain BEM2 (second series), active compounds read low 1 | locus YER155C, strain BEM2, active compounds read low 1.01 | locus YER167W, strain BCK2, active compounds read low 1.01 | locus YFR010W, strain ubp6, active compounds read low 0.998 | locus YGL078C, strain dbp3, active compounds read low 1.03 | locus YGL086W, strain mad1, active compounds read low 1.06 | locus YGL167C, strain pmr1, active compounds read low 0.991 | locus YGL173C, strain kem1, active compounds read low 0.985 | locus YGL227W, strain vid30, active compounds read low 0.992 | locus YGL240W, strain doc1, active compounds read low 0.995 | locus YGL248W, strain PDE1, active compounds read low 1.03 | locus YGL253W, strain hxk2, active compounds read low 0.963 | locus YGR135W, strain pre9, active compounds read low 1.04 | locus YGR229C, strain SMI1, active compounds read low 0.992 | locus YGR252W, strain gcn5, active compounds read low 1.05 | locus YHR013C, strain ard1, active compounds read low 0.965 | locus YHR027C, strain rpn1, active compounds read low 0.98 | locus YHR030C, strain SLT2, active compounds read low 1.01 and 0.969 | locus YHR079C, strain IRE1 (second series), active compounds read low 1.02 | locus YHR079C, strain IRE1, active compounds read low 0.98 | locus YHR094C, strain hxt1, active compounds read low 1.02 | locus YHR129C, strain ARP1, active compounds read low 1.01 | locus YHR142W, strain chs7, active compounds read low 0.932 | locus YHR200W, strain rpn10, active compounds read low 1.02 | locus YIL066C, strain RNR3, active compounds read low 1.01 | locus YIL073C, strain SPO22, active compounds read low 1.07 | locus YIL125W, strain kgd1, active compounds read low 1.02 | locus YIR030C, strain dcg1, active compounds read low 1.01 | locus YJL092W, strain hpr5, active compounds read low 0.994 | locus YJL095W, strain BCK1 (second series), active compounds read low 0.983 | locus YJL095W, strain BCK1, active compounds read low 1.04 and 0.975 | locus YJL115W, strain asf1, active compounds read low 0.969 | locus YJL129C, strain trk1, active compounds read low 0.97 | locus YJL134W, strain LCB3, active compounds read low 1.01 | locus YJL154C, strain vps35, active compounds read low 0.972 | locus YJL164C, strain tpk1, active compounds read low 0.996 | locus YJL166W, strain qcr8, active compounds read low 0.953 | locus YJL168C, strain set2, active compounds read low 1.02 | locus YJL187C, strain SWE1 (second series), active compounds read low 1.03 | locus YJL187C, strain SWE1, active compounds read low 1 | locus YJR043C, strain POL32, active compounds read low 1.03 | locus YJR066W, strain TOR1, active compounds read low 0.996 | locus YJR075W, strain HOC1, active compounds read low 1.01 | locus YKL009W, strain mrt4, active compounds read low 1.02 | locus YKL068W, active compounds read low 1 | locus YKL085W, strain MDH1 (second series), active compounds read low 1.06 | locus YKL085W, strain MDH1, active compounds read low 1.06 | locus YKL160W, strain elf1, active compounds read low 0.951 | locus YKL190W, strain CNB1, active compounds read low 1.01 | locus YKR001C, strain vps1, active compounds read low 1.01 | locus YKR026C, strain gcn3, active compounds read low 0.986 | locus YKR091W, strain srl3, active compounds read low 0.982 | locus YLL001W, strain dnm1, active compounds read low 0.933 | locus YLL026W, active compounds read low 0.986 | locus YLL041C, strain sdh2, active compounds read low 1 | locus YLR027C, strain aat2, active compounds read low 1.01 | locus YLR039C, strain RIC1, active compounds read low 1.01 | locus YLR058C, strain SHM2, active compounds read low 1.02 | locus YLR102C, strain apc9, active compounds read low 1.01 | locus YLR113W, strain HOG1, active compounds read low 0.951 | locus YLR221C, strain rsa3, active compounds read low 0.944 | locus YLR258W, strain gsy2, active compounds read low 0.985 | locus YLR262C, strain YPT6 (second series), active compounds read low 0.974 | locus YLR262C, strain YPT6, active compounds read low 0.982 | locus YLR268W, strain sec22, active compounds read low 1.02 | locus YLR320W, strain mms22, active compounds read low 0.944 | locus YLR330W, strain CHS5, active compounds read low 1.01 | locus YLR342W, strain FKS1 (second series), active compounds read low 1.01 | locus YLR342W, strain FKS1, active compounds read low 0.995 | locus YLR357W, strain rsc2, active compounds read low 0.974 | locus YLR370C, strain arc18, active compounds read low 0.968 | locus YLR371W, strain rom2, active compounds read low 1.01 | locus YLR384C, strain iki3, active compounds read low 0.988 | locus YLR418C, strain cdc73, active compounds read low 1.05 | locus YML016C, strain PPZ1, active compounds read low 1 | locus YML032C, strain rad52, active compounds read low 1.02 | locus YML120C, strain ndi1, active compounds read low 0.941 | locus YML124C, strain tub3, active compounds read low 1.01 | locus YMR058W, strain fet3, active compounds read low 0.99 | locus YMR078C, strain ctf18, active compounds read low 1.01 | locus YMR125W, strain sto1, active compounds read low 0.958 | locus YMR129W, active compounds read low 0.999 | locus YMR205C, strain PFK2, active compounds read low 0.947 | locus YMR223W, strain ubp8, active compounds read low 1.04 | locus YMR231W, strain pep5, active compounds read low 0.999 | locus YMR263W, strain SAP30, active compounds read low 0.988 | locus YMR307W, strain GAS1, active compounds read low 1.09 | locus YNL067W, strain RPL9B, active compounds read low 1.05 | locus YNL071W, strain lat1, active compounds read low 0.993 | [4] 1.01 | locus YNL183C, strain NPR1, active compounds read low 0.926 | [5] 0.999 | locus YNL209W, strain ssb2, active compounds read low 0.991 | [6] 1 | locus YNL233W, strain BNI4, active compounds read low 1.02 | locus YNL248C, strain rpa49, active compounds read low 0.995 | locus YNL250W, strain rad50, active compounds read low 1.02 | locus YNL271C, strain bni1, active compounds read low 1.02 | locus YNL298W, strain CLA4, active compounds read low 1.02 | locus YNL307C, strain MCK1, active compounds read low 1.02 | locus YNL322C, strain KRE1 (second series), active compounds read low 0.982 | locus YNR049C, strain mso1, active compounds read low 0.981 | locus YNR052C, strain pop2, active compounds read low 1.02 | locus YOL006C, strain TOP1, active compounds read low 1.18 | locus YOL012C, strain htz1 0.754 | locus YOL147C, strain pex11, active compounds read low 1.02 | locus YOR001W, strain rrp6, active compounds read low 1.04 | locus YOR061W, strain CKA2, active compounds read low 1.01 | locus YOR069W, strain VPS5, active compounds read low 1.01 | locus YOR070C, strain gyp1, active compounds read low 0.996 | locus YOR080W, strain dia2, active compounds read low 0.979 | [7] 0.997 | locus YOR083W, strain WHI5, active compounds read low 0.957 | locus YOR106W, strain vam3, active compounds read low 0.944 | locus YOR136W, strain idh2, active compounds read low 1.03 | locus YOR144C, strain elg1, active compounds read low 1.01 | locus YOR184W, strain ser1, active compounds read low 1.03 | locus YOR231W, strain MKK1, active compounds read low 0.989 | locus YOR265W, strain rbl2, active compounds read low 1 | locus YOR270C, strain vph1, active compounds read low 0.939 | locus YOR290C, strain snf2, active compounds read low 0.939 | locus YOR316C, strain cot1, active compounds read low 1.02 | locus YPL051W, strain arl3, active compounds read low 0.991 | [8] 1.04 | locus YPL078C, strain atp4, active compounds read low 0.954 | locus YPL106C, strain sse1, active compounds read low 0.94 | locus YPL240C, strain hsp82, active compounds read low 1 | locus YPL256C, strain CLN2, active compounds read low 0.993 | locus YPR119W, strain clb2, active compounds read low 1.02 | locus YPR141C, strain kar3, active compounds read low 1.01 | locus YPR163C, strain tif3, active compounds read low 1.01 | locus YPR167C, strain met16, active compounds read low 1.01 | strain wtn01, active compounds read low 1.04
